For 10 compounds, outcome and AC50 results are on record in PubChem BioAssay (EPA / NIEHS).

Experiment [1] can be described thus: CEETOX_H295R_11DCORT_noMTC: CeeTox H295R High-throughput Steroidogenesis Assay for 11-Deoxycortisol (11DCORT), maximum tolerated concentration (MTC) filtered results only (AID 2283911). The settings on record: actives raise or lower the signal. In outline:
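Steroidogenesis was stimulated in H295R cells with 10 uM forskolin for 48 h before a 48 h chemical exposure. Secreted 11-deoxycortisol was measured by tandem mass spectrometry and fitted bidirectionally against DMSO controls.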

Experiment [2] is described as follows: CEETOX_H295R_OHPREG_noMTC: CeeTox H295R High-throughput Steroidogenesis Assay for OH-Pregnenolone (OHPREG), maximum tolerated concentration (MTC) filtered results only (AID 2283912). The conditions noted are these: actives raise or lower the signal. The method in brief: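 Steroidogenesis in H295R cells (OECD 456, modified): after 48 h forskolin priming and 48 h chemical treatment, secreted 17alpha-hydroxypregnenolone is measured by HPLC-MS/MS. Activity is fitted in both directions against DMSO; concentrations are not filtered by MTT-based MTC.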

Experiment [3] can be described thus: CEETOX_H295R_OHPROG_noMTC: CeeTox H295R High-throughput Steroidogenesis Assay for OH-Progesterone (OHPROG), maximum tolerated concentration (MTC) filtered results only (AID 2283914). The conditions noted are these: actives raise or lower the signal. The method in brief:
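Forskolin 10 uM, 48 h prestim → test cmpd in DMSO (0.1% final), 48 h → medium MTBE extraction → LC-MS/MS quant of 17alpha-OH-progesterone. Bidirectional fit vs DMSO; no MTT-based MTC filtering.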

A short description of experiment [4]: CEETOX_H295R_CORTISOL_noMTC: CeeTox H295R High-throughput Steroidogenesis Assay for Cortisol, maximum tolerated concentration (MTC) filtered results only (AID 2283916). The conditions noted are these: actives raise or lower the signal. In outline:
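Cortisol secretion measured by LC-MS/MS after 48 h chemical treatment (final 0.1% DMSO) of forskolin-primed (10 uM, 48 h) H295R cells; gain or loss fitted relative to DMSO, without maximum-tolerated-concentration filtering.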

Experiment [5] is described as follows: CEETOX_H295R_CORTIC_noMTC: CeeTox H295R High-throughput Steroidogenesis Assay for Corticosterone (CORTIC), maximum tolerated concentration (MTC) filtered results only (AID 2283917). The settings on record: actives raise or lower the signal. The method in brief:
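Following OECD 456 with minor changes, H295R cultures received 10 uM forskolin for 48 h, then test chemical at 0.1% DMSO for 48 h. Media steroids were extracted and measured by LC-MS/MS.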

The nature of experiment [6]: CEETOX_H295R_DOC_noMTC: CeeTox H295R High-throughput Steroidogenesis Assay for DOC, maximum tolerated concentration (MTC) filtered results only (AID 2283918). The conditions noted are these: actives raise or lower the signal. The method in brief:
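11-Deoxycorticosterone secreted by human adrenal H295R cells quantified by HPLC-MS/MS after 48 h chemical exposure (0.1% DMSO), following 48 h 10 uM forskolin prestimulation. Concentrations not filtered by MTT-derived MTC; bidirectional fitting.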

Experiment [7] is described as follows: CEETOX_H295R_ESTRADIOL_noMTC: CeeTox H295R High-throughput Steroidogenesis Assay for Estradiol, maximum tolerated concentration (MTC) filtered results only (AID 2283919). The conditions noted are these: actives raise or lower the signal. The method in brief:
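H295R human adrenal cells pre-stimulated 48 h with 10 uM forskolin, then exposed 48 h to chemical (0.1% DMSO final). Estradiol in medium measured by HPLC-MS/MS after MTBE extraction and dansyl derivatization; bidirectional fit versus DMSO, concentrations not MTT-filtered.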

Experiment [8] in a line: CEETOX_H295R_PROG_noMTC: CeeTox H295R High-throughput Steroidogenesis Assay for Progesterone (PROG), maximum tolerated concentration (MTC) filtered results only (AID 2283920). The conditions noted are these: actives raise or lower the signal. In outline: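 H295R cells; forskolin 10 uM x 48 h prestim; test cpd 48 h, 0.1% DMSO final; media progesterone via LC-MS/MS; bidirectional fit vs DMSO; no MTT-based MTC filter applied.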

Experiment [9] in a line: CEETOX_H295R_ESTRONE_noMTC: CeeTox H295R High-throughput Steroidogenesis Assay for Estrone, maximum tolerated concentration (MTC) filtered results only (AID 2283921). The settings on record: actives raise or lower the signal. In outline: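 H295R cells prestimulated 48 h with 10 uM forskolin, then exposed 48 h to chemical in 0.1% DMSO; medium estrone measured by HPLC-MS/MS after MTBE extraction and dansyl derivatization, fitted bidirectionally versus DMSO without MTT-based MTC filtering.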

The target of a further experiment is PGR (gene 5241) (UniProt P06401). Nature of the experiment: TOX21_PR_BLA_Followup_Antagonist_ratio: Tox21 HEK293 Progesterone Receptor (PR) Antagonism Beta-lactamase Follow-Up Assay, Ratio (AID 2283934; active = hit-call score of the fitted dose curve at least 0.9, where 1 is the maximum). In outline: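 PR-UAS-bla HEK293T cells in medium with 2% charcoal-stripped FBS were treated with compounds plus 1 nM (final) promegestone (R5020) for 16 hr at 37C. LiveBLAzer B/G FRET substrate was then added for 2 h at room temperature; signal is cleaved/uncleaved substrate ratio versus DMSO.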
PGR (gene 5241), sequence (P06401 whole entry, looked up): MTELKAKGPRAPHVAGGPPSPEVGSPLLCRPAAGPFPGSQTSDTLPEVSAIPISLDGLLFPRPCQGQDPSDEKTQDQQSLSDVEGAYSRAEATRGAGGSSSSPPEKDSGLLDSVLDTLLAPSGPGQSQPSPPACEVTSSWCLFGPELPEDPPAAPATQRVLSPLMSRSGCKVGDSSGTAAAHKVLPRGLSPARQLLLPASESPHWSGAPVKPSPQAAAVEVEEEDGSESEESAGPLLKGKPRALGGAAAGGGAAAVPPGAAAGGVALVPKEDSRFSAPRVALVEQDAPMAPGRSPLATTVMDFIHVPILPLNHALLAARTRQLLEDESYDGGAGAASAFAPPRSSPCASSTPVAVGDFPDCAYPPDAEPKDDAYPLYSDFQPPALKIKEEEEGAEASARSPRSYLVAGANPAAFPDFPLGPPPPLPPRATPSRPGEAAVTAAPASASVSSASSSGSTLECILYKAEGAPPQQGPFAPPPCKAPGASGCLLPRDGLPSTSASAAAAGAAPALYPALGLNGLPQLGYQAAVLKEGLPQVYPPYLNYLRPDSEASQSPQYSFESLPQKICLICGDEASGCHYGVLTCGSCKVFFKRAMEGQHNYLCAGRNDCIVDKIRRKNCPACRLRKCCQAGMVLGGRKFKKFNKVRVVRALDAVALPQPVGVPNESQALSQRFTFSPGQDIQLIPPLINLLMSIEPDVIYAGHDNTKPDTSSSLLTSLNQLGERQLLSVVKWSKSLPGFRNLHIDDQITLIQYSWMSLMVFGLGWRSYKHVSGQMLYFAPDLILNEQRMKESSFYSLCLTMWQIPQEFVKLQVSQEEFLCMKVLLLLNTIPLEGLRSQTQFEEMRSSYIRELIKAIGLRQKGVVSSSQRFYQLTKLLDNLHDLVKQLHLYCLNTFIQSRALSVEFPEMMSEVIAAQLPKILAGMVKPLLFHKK

Calls of active or inactive are those of the source. The calls were made as follows, unless noted: active = hit-call score of the fitted dose curve at least 0.9, where 1 is the maximum; inactive = score below 0.9.

On to `CCCCCOC(=O)c1ccccc1C(=O)OCCCCC`, for which the outcome in experiment [1], in experiment [2], in experiment [3], in experiment [4], in experiment [5] and in experiment [6] was inactive. In addition, the call in experiment [7], in [8] and in experiment [9] was inactive.

Take `O=[N+]([O-])c1ccc(Oc2ccc(Cl)cc2Cl)cc1`: in the experiment with PGR (gene 5241), the AC50 was 20.6 µM (active).

Consider `ClC1=C(Cl)[C@]2(Cl)[C@H]3[C@H]([C@@H]4C=C[C@H]3C4)[C@@]1(Cl)C2(Cl)Cl`, for which the AC50 with PGR (gene 5241) is 46.1 µM (active).

For `Clc1ccc(C(c2ccc(Cl)cc2)C(Cl)(Cl)Cl)cc1`, the AC50 with PGR (gene 5241) is 34.8 µM (active).

As to `C=CCc1ccc2c(c1)OCO2`, the outcome in experiment [1], in experiment [2], in experiment [3], in [4], in [5] and in experiment [6] was inactive. Besides, the compound was called inactive in experiment [8].

For the compound `C[C@]12C=CC3=C4CCC(=O)C=C4CC[C@H]3[C@@H]1CC[C@@H]2O`, in the experiment with PGR (gene 5241), the outcome was inactive.

On to `CCCCOC(=O)c1ccccc1C(=O)OCc1ccccc1`, for which the call in experiment [1], in experiment [2], in experiment [3], in [4], in [5] and in experiment [6] was inactive. In addition, the compound was classed as inactive (in experiment [8]; with PGR (gene 5241)).

For `Brc1ccc(Oc2ccccc2)cc1`, the compound was classed as inactive in [1], in [2], in experiment [3], in [4], in experiment [5] and in [8].

For `Clc1ccc(C(c2ccc(Cl)cc2)C(Cl)Cl)cc1`, the AC50 in the experiment with PGR (gene 5241) is 31.5 µM (active).

With `CC(C)COC(=O)c1ccccc1C(=O)OCC(C)C`, the call in experiment [1], in experiment [2], in [3], in experiment [4], in [5] and in experiment [6] was inactive. The outcome in experiment [7], in experiment [8] and in [9] was inactive.

By AC50 is commonly meant the midpoint of the concentration-response curve, whichever way the signal moves.
